Screening data deposited in PubChem BioAssay by National Center for Advancing Translational Sciences (NCATS).
Rows were chosen to be rich in hits. Some 7.5% of all compounds tested hit in one or more screens of this group.
SMN2 splice up: increases expression of the SMN2 splice variant | Potency, µM (top dose mostly 46.1 µM), for inactives: top-dose activity change, positive = activation, usual class: activators | 2.8% of 210,000 active | HEK293 SMN2-luciferase splicing reporter, luminescence, 30-36 h; note: % of control where 0% means no effect; nearly all actives have a fitted effect of over 55% in size
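HEK293 cells carry an SMN2 minigene-luciferase reporter in which exon 7 inclusion puts luciferase in frame. Cells were seeded at 2000 cells/well, attached for 10-12 hours, then exposed to compounds for 30-36 hours at 37C before ONE-Glo luminescence.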
ELG1 genotoxic: inducers of genotoxicity in HEK293T ELG1-luciferase cells; HEK293T ELG1-luciferase reporter, luminescence, 16 h; Potency, µM (highest dose often 46 µM), without a hit: at the highest dose activity change, positive = activation, usual class: activators; 1.3% of 330,000 active; AID 504466; note: % of control where 0% means no effect; nearly all actives have a fitted effect of over 60% in size
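Luminescence read-out: rising ELG1-luciferase signal, reflecting elevated ELG1 protein under genetic stress, flags genotoxic compounds. Cells were treated for 16 hr at 37 °C before ONE-Glo detection.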
Rab9 prom act: activators of Rab9 promoter; Huh7 Rab9 promoter-luciferase reporter, luminescence, 24 h; Potency, µM (top dose mostly 9.22 µM), for the others: top-dose activation, negative = inhibition, hits mostly activators; 2.8% of 320,000 active; AID 485297; note: % of control where 0% means no effect; nearly all actives have a fitted effect of over 60% in size
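Huh7 reporter line, Rab9 promoter upstream of luciferase. Compound exposure 24 h at 37 °C in reduced-serum medium with 10% FBS. Read-out: luminescence.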
FLuc modulator: firefly luciferase modulation, counter-screen for miR-21 project; purified FLuc, Km substrates, luminescence inhibition; Potency, µM (top dose mostly 57.5 µM), for inactives: top-dose activity change, negative = inhibition, usual class: inhibitors; 6.9% of 360,000 active;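 note: plate controls were vehicle for no effect and reference inhibitor for full effect; nearly all actives have a fitted effect of over 55% in size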
Target sequence (P08659 whole entry, looked up): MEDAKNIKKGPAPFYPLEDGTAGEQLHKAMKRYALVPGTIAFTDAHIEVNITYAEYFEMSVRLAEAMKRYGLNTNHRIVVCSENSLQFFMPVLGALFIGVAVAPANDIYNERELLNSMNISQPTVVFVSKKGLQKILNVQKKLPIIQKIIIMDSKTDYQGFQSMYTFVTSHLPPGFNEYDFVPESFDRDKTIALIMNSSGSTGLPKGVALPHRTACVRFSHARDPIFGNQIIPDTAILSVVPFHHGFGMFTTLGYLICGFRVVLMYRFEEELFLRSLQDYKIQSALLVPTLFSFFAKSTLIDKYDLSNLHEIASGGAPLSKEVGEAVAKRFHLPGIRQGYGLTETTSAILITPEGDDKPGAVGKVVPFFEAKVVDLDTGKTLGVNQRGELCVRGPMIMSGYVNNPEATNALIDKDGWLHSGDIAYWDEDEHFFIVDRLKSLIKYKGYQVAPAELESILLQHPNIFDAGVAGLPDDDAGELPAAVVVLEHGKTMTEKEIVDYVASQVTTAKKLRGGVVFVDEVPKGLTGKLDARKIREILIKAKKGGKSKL
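Purified P. pyralis luciferase, 10 nM final, with Km-level 10 uM D-luciferin and 10 uM ATP in 50 mM Tris acetate pH 7.5, 10 mM Mg acetate, 0.01% Tween-20, 0.05% BSA; 6-point qHTS titration about 60 µM downward; luminescence read.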
NPC1 prom act: activators of NPC1 promoter | Huh7 NPC1 promoter luciferase reporter, 24 h | Potency, µM (highest dose often 9.22 µM), without a hit: at the top dose activation, hits mostly activators | 2.4% of 320,000 active | AID 485313; note: % of control where 0% means no effect; nearly all actives have a fitted effect of over 60% in size
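Readout is luciferase luminescence, reflecting NPC1 promoter activation in stably transfected Huh7 cells after 24 h compound exposure at 37 °C in reduced-serum medium with 10% FBS.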
KinaseGlo FLuc: Kinase-Glo luciferase inhibition (counter-screen). Kinase-Glo luciferase, ATP luminescence, 8 min. Potency, µM (top dose mostly 38.3 µM), for the others: top-dose activity change, negative = inhibition, hits mostly inhibitors. 0.28% of 200,000 active. AID 1379; note: % is set by controls: 0 for no effect and ±100 for the full control effect; nearly all actives have a fitted effect of over 60% in size
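Compounds were added to a substrate mix at pH 7.2 (50 mM imidazole, 10 uM ATP, within the enzyme's linear range), followed by Kinase-Glo detection reagent; luminescence was measured after 8 minutes at ambient temperature.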
An asterisk follows results filed as active; [ ] = dose if it differs, or a comment. Calls come from the whole dose curve; as a rule, active = well fitted curve in the direction sought with a large enough effect; inconclusive = small, poorly fitted or top-dose-only effect, or another doubt; inactive = no such curve, though single readings can be large; an effect the other way counts as inactive or inconclusive. Potency is the fitted concentration of half-maximal effect.

For COCCOC(=O)c1c(C)oc2ccc(OC(=O)c3ccco3)cc12 the results were SMN2 splice up 8%, ELG1 genotoxic 7%, Rab9 prom act -2%, FLuc modulator 24µM*, NPC1 prom act -4% and KinaseGlo FLuc 2%.
O=C(c1cc(-c2ccc(Br)cc2)n[nH]1)N1CCN(S(=O)(=O)c2ccc(Cl)s2)CC1 was read as FLuc modulator -8%.
O=C(Nc1ccc(N2CCOCC2)c(Cl)c1)c1ccccc1Cl was read as ELG1 genotoxic inconclusive, Rab9 prom act inconclusive, FLuc modulator 27µM*, NPC1 prom act 26% and KinaseGlo FLuc 1%.
Cc1nnc(NC(=O)c2ccc3c(c2)C(=O)N(CC2CCCO2)C3=O)s1 (stereo not drawn) was read as SMN2 splice up -3%, ELG1 genotoxic 7%, Rab9 prom act 2%, FLuc modulator 5.4µM*, NPC1 prom act -2% and KinaseGlo FLuc 1%.
Cc1ccc(CNS(=O)(=O)c2c(C(=O)N3CCC(C)CC3)c(C)n(C)c2C)cc1 was read as FLuc modulator 2%.
Screening COc1ccc(-c2nc(C#N)c(N3CCC(C)CC3)o2)cc1 returned ELG1 genotoxic -5%, Rab9 prom act -9%, FLuc modulator inconclusive and NPC1 prom act -4%.
`COc1ccc(-c2cn(Cc3ccc(C)cc3)nn2)cc1` gave ELG1 genotoxic inconclusive, Rab9 prom act 2.8µM*, FLuc modulator inconclusive and NPC1 prom act 4µM*.
Screening Cc1cccc(Oc2nc3ccccn3c(=O)c2/C=C(\C#N)c2nc3ccccc3s2)c1C returned SMN2 splice up 5% and FLuc modulator inconclusive.
`O=C(N/N=C1\C(=O)c2cccc3cccc1c23)c1ccc(O)cc1` gave SMN2 splice up 23%, ELG1 genotoxic 3%, Rab9 prom act 21%, FLuc modulator 2.1µM*, NPC1 prom act 0% and KinaseGlo FLuc -1%.
`O=C(CSc1nnc(NC(=O)c2ccc(F)cc2F)s1)NC1CC1` gave ELG1 genotoxic inconclusive, Rab9 prom act inconclusive, FLuc modulator 7.6µM* and NPC1 prom act inconclusive.
`Cc1cccc(Nc2nnc(SCC(=O)Nc3cccnc3Cl)s2)c1` gave SMN2 splice up -2%, ELG1 genotoxic 5%, Rab9 prom act 11%, FLuc modulator 6µM*, NPC1 prom act 5% and KinaseGlo FLuc -25%.
`Cc1ccc2oc(C(=O)N3CCC(C(N)=O)(N4CCCCC4)CC3)c(C)c2c1` gave ELG1 genotoxic -2%, Rab9 prom act 0%, FLuc modulator -1% and NPC1 prom act -1%.
Screening O=C1C(=O)N(C2CCN(C(=O)c3cccc(Cl)c3)CC2)CCN1Cc1ccc(F)cc1 returned FLuc modulator 3%.
Cc1ccc(C(=O)O/N=C(\N)Cc2cccc3ccccc23)cc1 was read as ELG1 genotoxic -10%, Rab9 prom act 8%, FLuc modulator -8% and NPC1 prom act 0%.
`C/C(=N\Nc1ccc([N+](=O)[O-])cc1)c1ccc(N2CCOCC2)cc1` gave ELG1 genotoxic 6%, Rab9 prom act 1%, FLuc modulator 8.5µM* and NPC1 prom act 17%.
O=C1NC(Cc2ccccc2)c2nc3ccc(Cl)cc3c(=O)n2-c2ccccc21 (stereo not drawn) was read as ELG1 genotoxic 0%.
Screening O=C(NCCN1CCCC1)c1ccc(Cc2nc3ccccc3[nH]2)cc1 returned KinaseGlo FLuc -3%.
For CCCc1cc(=O)[nH]c(SCC(=O)Nc2ccc(C)cc2)n1 the results were SMN2 splice up 8%, ELG1 genotoxic 2%, Rab9 prom act -1%, FLuc modulator -9%, NPC1 prom act -1% and KinaseGlo FLuc -1%.
Screening CCOc1cc(/C=N/O)ccc1OCc1ccc(C)cc1 returned SMN2 splice up 25%, ELG1 genotoxic inconclusive, Rab9 prom act 18%, FLuc modulator inconclusive, NPC1 prom act 0% and KinaseGlo FLuc -2%.
`Nc1nc(-c2ccc3c(c2)OCCO3)cs1` gave SMN2 splice up 16µM*, ELG1 genotoxic 21µM*, Rab9 prom act 3.5µM*, FLuc modulator 9.5µM*, NPC1 prom act 3.5µM* and KinaseGlo FLuc -2%.
For CCN(CC)c1ccc2nc3ccccc3[n+](CC)c2c1 the results were ELG1 genotoxic -35%, Rab9 prom act -48%, FLuc modulator 15µM* and NPC1 prom act -45%.
For C=CCNc1ncnc2c1[nH]c1ccc(C)cc12 the results were SMN2 splice up 2.8µM*, ELG1 genotoxic 9.2µM*, Rab9 prom act 2.5µM*, FLuc modulator 4.3µM*, NPC1 prom act inconclusive and KinaseGlo FLuc -2%.
Clc1ccc(-c2cc3ccccc3[nH]2)cc1 was read as SMN2 splice up 18%, ELG1 genotoxic inconclusive, Rab9 prom act 4µM*, FLuc modulator 9.5µM*, NPC1 prom act inconclusive and KinaseGlo FLuc 0%.
For COCCNc1nc2sc3c(c2c(=O)n1Cc1ccco1)CCCCC3 the results were SMN2 splice up 32µM*, ELG1 genotoxic inconclusive, Rab9 prom act 2µM*, FLuc modulator inconclusive, NPC1 prom act inconclusive and KinaseGlo FLuc 1%.
For Cc1ccc(Nc2nc(COC(=O)COc3ccc(C=O)cc3)cs2)cc1 the results were SMN2 splice up 35µM*, ELG1 genotoxic inconclusive, Rab9 prom act inconclusive, FLuc modulator 2.7µM*, NPC1 prom act inconclusive and KinaseGlo FLuc -1%.
Screening CC(=O)c1ccc(NC(=O)OCCN2CCN(Cc3ccccc3)CCC2=O)cc1 returned KinaseGlo FLuc 1%[39.9 µM].
`Cc1ccccc1N=C1NN=C(c2ccccc2F)CS1` gave SMN2 splice up 11µM*, ELG1 genotoxic 18%, Rab9 prom act inconclusive, FLuc modulator 21µM*, NPC1 prom act inconclusive and KinaseGlo FLuc -1%.
For COc1ccc(C(=O)N/N=C(/C)c2cccc(NC(=O)c3ccccc3F)c2)cc1 the results were ELG1 genotoxic 6%, Rab9 prom act 24%, FLuc modulator 3.8µM* and NPC1 prom act inconclusive.
Screening O=C(NCCc1ccccn1)c1cc(-c2ccccc2Cl)nc2ccccc12 returned SMN2 splice up -49%, ELG1 genotoxic -2%, Rab9 prom act 9%, FLuc modulator 5%, NPC1 prom act 1% and KinaseGlo FLuc 4%.
COc1cccc(/C=C2\Oc3cc(OCC(=O)N4Cc5ccccc5C[C@H]4C(=O)O)ccc3C2=O)c1 was read as ELG1 genotoxic 0%, Rab9 prom act -1%, FLuc modulator 3µM* and NPC1 prom act 0%.
Screening Cc1[nH]n(-c2ccccc2)c(=O)c1N=Nc1ccccc1 returned SMN2 splice up 14µM*, ELG1 genotoxic inconclusive, Rab9 prom act inconclusive, FLuc modulator 4.8µM*, NPC1 prom act inconclusive and KinaseGlo FLuc -1%.
